L929 necroptosis – blocks zVAD induced death of L929 cells; L929 zVAD necroptosis rescue, ATP luminescence, 24 h; with zVAD 60 µM; viability rescue, % at 10 µM; 220,000 compounds, 0.38% hits;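 active means activation, scaled between plate controls, above about 75%, limit read from the data; inactive means activation under that limit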;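 further: 0% = zVAD with DMSO and 100% = DMSO alone without zVAD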
Hsp70 activator – switches on Hsp70 transcription; HeLa Hsp70 promoter luciferase reporter, luminescence; scaled: vehicle 0, proteasome-inhibitor control 100%; activation, % at 10 µM; 200,000 compounds, 0.04% hits;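 active means activation above the mean across all tested compounds plus 3 SD, cutoff set per campaign, cut at about 5.5% in these data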;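 further: 100% = MG132 at 30 µM as the positive control and 0% = DMSO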
HSF-1 act – increases HSF-1 driven luciferase reporter signal | NIH3T3-HGL HSF-1 luciferase reporter, MG132, 8 h; 100% = twice DMSO control signal | activation, % at 9 µM | 300,000 compounds, 1.7% hits | AID 504408;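 active means mean replicate activation of at least 50% with a set share of replicates each reaching 50%; inconclusive means only one of those two conditions met; inactive means mean below 50% and too few replicates reaching it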;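 further: 0% = median of the neutral control wells and 100% = twice that signal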
TNF necrop inh – TNF-alpha cell death inhibition in Jurkat FADD-/- cells; AID 463075; 220,000 compounds, 0.068% hits; Jurkat FADD-/- TNF necroptosis rescue, ATP luminescence, 24 h; 0 = TNF only, 100 = no-TNF cells; activation (protection from cell death), % at 10 µM;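 active means activation, meaning protection from cell death, of at least 50% relative to plate controls; inactive means activation below 50%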;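 further: necroptosis triggered by 40 ng/mL TNF-alpha added together with compound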
zVAD necrop conf – confirmed blocker of zVAD induced death in L929 cells. shares compounds with L929 necroptosis. L929 zVAD-induced necroptosis rescue, ATP luminescence, 24 h. activation (protection from necroptosis), % at 10 µM. 760 compounds, 16% hits. AID 463117;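 active means mean protection from necroptosis of at least 50% over duplicate tests; inactive means mean protection below 50%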;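 further: 0% = cells with zVAD alone and 100% = vehicle cells without zVAD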
* = called active by the depositor; ? = inconclusive; / = no result shown. Shown are actives, neighbours in structure and some others; about 1.9% of the full set was active somewhere.

SMILES | L929 necroptosis | Hsp70 activator | HSF-1 act | TNF necrop inh | zVAD necrop conf
COc1ccc(N(Cc2ccccc2)N=O)cc1 | / | / | -9 | / | /
O=C(C1=COCCO1)N1CCN(C(c2ccccc2)c2ccccc2)CC1 | 0 | 0 | 2 | -2 | /
NC(=O)c1c(-c2ccccc2)oc2ccc(O)cc12 | 85* | 0 | 6 | 0 | 40
CC(=O)C1CCCN(C(=O)c2ccc3oc(CCc4ccccc4)nc3c2)C1 (centres undefined) | / | / | -12 | / | /
COc1ccc(C(=O)NNC(=O)Nc2ccc(Cl)cc2)cc1 | 81* | 0 | 7 | 1 | 2
CCOc1ccc(NC2OCC(O)C(O)C2O)c([N+](=O)[O-])c1 (centres undefined) | 0 | 0 | 14 | 0 | /
COC(=O)c1ccc(-c2ccc(/C=N/N3C(=O)C4C5C=CC(CC5)C4C3=O)o2)cc1 (centres undefined) | 83* | 0 | -17 | 6 | 0
CCC(=O)Nc1cccc(C(=O)Nc2nccs2)c1 | 86* | 0 | 0 | 9 | 20
CC/C(=N\n1nnnc1Nc1ccccc1)c1ccccc1 | 0 | -1 | 7 | -2 | /
N#CCCCN1C(=O)C(=C(C#N)C#N)c2ccccc21 | 76* | 0 | -14 | -1 | 0
O=C(NCC1CCCO1)c1cc([N+](=O)[O-])ccc1Cl (centres undefined) | 1 | 0 | 1 | 1 | /
CCOC(=O)/C(=C\c1ccccc1)NC(=O)c1ccccc1 | 0 | / | 16 | -1 | /
Oc1ccccc1N=Cc1c(O)ccc2ccccc12 | 84* | / | 28 | -6 | 12
CCCNC(=O)c1ccc(C)c(NC(=O)C2=C(C)OCCS2)c1 | / | / | -30 | / | /
Cc1cnc(NC(=O)c2cc3c(s2)CCCC3)s1 | 79* | 0 | 1 | 48 | 79*
C/C(CC(=O)NC(C)C)=N\NC(=O)C(c1ccccc1)c1ccccc1 | 82* | 0 | 10 | 30 | 40
CCOc1ccc(NC(=S)N(Cc2ccc(N(C)C)cc2)Cc2ccco2)cc1 | 0 | 0 | 21 | -3 | /
COc1ccc(C(=O)/C=C/c2cn(CC(O)CN3CCOCC3)c3ccccc23)cc1 (centres undefined) | 82* | 0 | / | 7 | 38
COc1cc(/C=N/Nc2ccc(C(F)(F)F)cn2)cc(OC)c1O | 81* | 0 | 1 | 36 | 75*
O=C(Cc1ccc(-n2cnnn2)cc1)NC12CC3CC(CC(C3)C1)C2 | 86* | 0 | -4 | 0 | 35
O=C(Oc1ccc(-c2cnc3ccccc3n2)cc1)c1ccc(Br)o1 | 85* | 0 | 36 | 0 | 6
CCOc1ccccc1-n1c(SCC(=O)Nc2ccc(CC)cc2)nc2n[nH]c(C)c2c1=N | 80* | 0 | 1 | -3 | 43
O=C(Nc1cnccn1)Nc1ccc(Cl)cc1Cl | 80* | 0 | 10 | -3 | 1
Clc1ccc(-c2nnc(COc3ncnc4sccc34)o2)cc1 | 1 | 0 | 34 | 2 | /
Cc1ccc(C(=O)NCCc2c[nH]c3ccccc23)s1 | / | / | 48 | / | /
SMILES | L929 necroptosis | Hsp70 activator | HSF-1 act | TNF necrop inh | zVAD necrop conf
N/N=c1\sc2ccccc2n1-c1ccccc1 | 0 | 0 | -2 | 0 | /
Cc1ccc(/C=N/Nc2nc3ccccc3[nH]2)s1 | 76* | 0 | 452* | 11 | 5
CC(C)[C@H](NC(=O)N1c2ccccc2NC(=O)[C@@H]1C(C)C)C(=O)N1CCC(C(=O)O)CC1 | / | / | 4 | / | /
CC(=O)NCCCNS(=O)(=O)c1ccc(C)cc1 | 1 | 0 | 0 | 0 | /
COc1cc(C=O)ccc1OCc1ccccc1Br | 1 | 0 | 20 | -3 | /
Nc1c(C(=O)OCC2CCCO2)c2nc3ccccc3nc2n1-c1ccc2c(c1)OCCO2 (centres undefined) | 93* | 0 | -46 | -7 | 2
COc1ccc(N2N=NN(C(C)C)C2=C(Cl)c2nnnn2-c2ccc(OC)cc2)cc1 | / | / | -24 | / | /
CC(=O)c1cnc2cc(-c3ccccc3)nn2c1C | 82* | 0 | 15 | -1 | 2
O=C(NC12CC3CC(CC(C3)C1)C2)c1ccc(-c2ccc(Br)cc2)o1 | 80* | 0 | -7 | 3 | 35
CCOC(=O)c1ccc[n+](CC(=O)c2ccc(NC(=O)c3ccccc3)cc2)c1 | / | / | 6 | / | /
CCC1(c2ccccc2)C(=O)NCNC1=O | 75* | 0 | -3 | 1 | 4
NS(=O)(=O)c1ccc(N=Nc2ccc(O)c3ncccc23)cc1 | / | / | -11 | / | /
O=C1/C(=C/c2ccc(O)cc2)CCc2ccc([N+](=O)[O-])cc21 | 1 | 0 | 1 | -13 | /
Cn1c(N)c(S(=O)(=O)NCc2ccc(F)cc2)c(=O)n(C)c1=O | / | / | -4 | / | /
CCCCNC(=O)c1ccc2c(c1)ncn2C1CCCCC1 | 79* | 0 | -17 | 2 | 33
Cc1ccc(C(C)C)c(OCC(=O)NNC(=O)C(C(C)C)N2C(=O)c3ccccc3C2=O)c1 (centres undefined) | 1 | 0 | 12 | 1 | /
CCC(C(=O)N1CCC(N2CCCCC2)CC1)n1nc(C)c2sc3ccccc3c2c1=O (centres undefined) | / | / | 9 | / | /
COC(=O)c1ccc(/C=N/Nc2nc(C)c(C)s2)cc1 | 80* | / | -1 | 11 | 2
O=C(NCCCNC(=O)c1c(Cl)cccc1Cl)c1c(Cl)cccc1Cl | / | / | 33 | / | /
CCn1c(SCC(=O)N2CCOCC2)nc2c([nH]c3ccccc32)c1=O | / | / | 22 | / | /
CC(CS(=O)(=O)c1ccc2ccccc2c1)N1CCN(C2CCCCC2)CC1 (centres undefined) | 0 | 0 | / | 0 | /
O=C(Cn1nnc(-c2ccc(Cl)cc2)n1)NCC1CCCCC1 | 88* | 0 | 16 | -4 | 44
N/C(CC(=O)NC1CCCCC1)=N\OCC(=O)Nc1ccc(Cl)c(Cl)c1 | 0 | / | 0 | 3 | /
CC(C)C(=O)Nc1cccc(C(=O)Nc2nccs2)c1 | 77* | 0 | 3 | -2 | 13
COc1cc2c(cc1OC)C(Nc1ccccc1)=NC(C)(C)C2 | 0 | 0 | 0 | 3 | /
SMILES | L929 necroptosis | Hsp70 activator | HSF-1 act | TNF necrop inh | zVAD necrop conf
COc1ccc(-n2cnc3cc([N+](=O)[O-])ccc32)cc1 | 79* | 0 | 16 | 2 | 1
O=C(CNC(=O)C12CC3CC(CC(C3)C1)C2)N1CCN(S(=O)(=O)/C=C/c2ccccc2)CC1 | 0 | 0 | -3 | -2 | /
COc1ccc(NC(=O)C(C)NS(=O)(=O)c2ccccc2)cc1Cl (centres undefined) | 0 | 0 | / | 0 | /
Cc1cc(Br)ccc1NC(=O)CNC(=O)Cc1ccc(S(=O)(=O)N2CCOCC2)s1 | / | / | 15 | / | /
O=C(/C=C/c1cn(CC(O)CN2CCOCC2)c2ccccc12)c1cccs1 (centres undefined) | -1 | / | 31 | 2 | /
Cc1ccc2c(c1)C1CN(C)CCC1N2C(=O)c1cccc(S(=O)(=O)N(C)C)c1 (centres undefined) | 0 | 1 | -1 | 1 | /
Cc1ccc(NC(=O)CN(C)Cc2c(O)ccc3ccccc23)cc1 | / | / | -4 | / | /
COc1ccccc1NC(=O)C1CC(C)OC1=O (centres undefined) | / | / | 32 | / | /
O=C(Nc1nccs1)c1ccc(S(=O)(=O)N2CCCCC2)cc1 | 104* | 0 | 5 | 52* | 77*

Bioassay records (PubChem BioAssay)
